15 compounds from PubChem BioAssay (EPA / NIEHS) can be followed below.

As a reminder, the AC50 is the concentration at which the activity in the assay is half-maximal.

Results filed as inconclusive are left out. Calls of active or inactive are those of the source. The calls were made as follows, unless noted: active = hit-call score of the fitted dose curve at least 0.9, where 1 is the maximum; inactive = score below 0.9.

Assay [1] deals with Retinoic acid receptor RXR-alpha (Homo sapiens) (UniProt P19793). As to the kind of experiment: ATG_RXRa_TRANS: Attagene TRANS-FACTORIAL HepG2 Assay for human Retinoid X Receptor alpha (RXRa) (AID 2283012; active = hit-call score of the fitted dose curve at least 0.9, where 1 is the maximum). The method, boiled down:
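Chimeric NR-GAL4 trans-activation in HepG2, 24 h treatment; reporter transcripts quantified by fluorescence on capillary electrophoresis, analysed for upward change from DMSO.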

Assay [2] addresses human Retinoid X Receptor beta (RXRb), RXRB (gene 6257) (UniProt P28702). Put plainly: ATG_RXRb_TRANS: Attagene TRANS-FACTORIAL HepG2 Assay for human Retinoid X Receptor beta (RXRb) (AID 2283013; active = hit-call score of the fitted dose curve at least 0.9, where 1 is the maximum). The method in brief: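 After a 24 h incubation with test chemical, transfected HepG2 cells carrying NR-Gal4 fusions and GAL4-UAS reporter transcription units yield RNA whose reporter cDNA is FAM-labelled, HpaI-cut and sized by capillary electrophoresis; increases over DMSO are scored.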

Read-out in assay [3]: E-selectin (Homo sapiens) (UniProt P16581)
Put plainly: BSK_3C_Eselectin: BioMAP Diversity Plus: 3C Assay for Eselectin Biomarker Activity (AID 2283015).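 As to outcome: cell surface E-selectin protein quantified by ELISA 24 h after dosing.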 The following applies: primary human endothelial cells (HUVEC); actives raise or lower the signal. The method in brief: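 E-selectin ELISA readout, fitted bidirectionally relative to DMSO, taken 24 h post-dosing in HUVEC cultures of the 3C system. Overt cytotoxicity tracked with sulforhodamine B staining of parallel wells.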

Read-out in assay [4]: Interleukin-1 alpha (IL1a), IL1A (gene 3552)
As to the kind of experiment: BSK_BE3C_IL1a: BioMAP Diversity Plus: BE3C Assay for Interleukin-1 alpha (IL1a) Biomarker Activity (AID 2283016). Particulars: primary human bronchial epithelial cells; actives raise or lower the signal. The method, boiled down:
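Measured in human lung primary bronchial epithelial cells: IL-1a by ELISA at 24 h after dosing, with bidirectional fitting against DMSO.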

Read-out in assay [5]: Monocyte Chemoattractant Protein-1 (MCP1), CCL2 (gene 6347)
Put plainly: BSK_3C_MCP1: BioMAP Diversity Plus: 3C Assay for Monocyte Chemoattractant Protein-1 (MCP1) Biomarker Activity (AID 2283017). Particulars: primary human endothelial cells (HUVEC); actives raise or lower the signal. The method in brief: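 MCP-1 was measured by ELISA 24 h after dosing in primary HUVEC 3C cultures and fitted in both directions relative to DMSO; cytotoxicity was checked by SRB total-protein staining in parallel wells.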

Read-out in assay [6]: Monocyte Chemoattractant Protein-1 (MCP1), CCL2 (gene 6347)
As to the kind of experiment: BSK_4H_MCP1: BioMAP Diversity Plus: 4H Assay for Monocyte Chemoattractant Protein-1 (MCP1) Biomarker Activity (AID 2283018). Particulars: primary human endothelial cells (HUVEC); actives raise or lower the signal. The method, boiled down:
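Primary human umbilical vein endothelium is exposed to chemical for 24 h before MCP-1 is assayed by ELISA. Concentration-response fitted bidirectionally relative to DMSO.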

Read-out in assay [7]: Human Leukocyte Antigen - DR isotype (HLADR), HLA-DRA (gene 3122)
As to the kind of experiment: BSK_3C_HLADR: BioMAP Diversity Plus: 3C Assay for Human Leukocyte Antigen - DR isotype (HLADR) Biomarker Activity (AID 2283019).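 As to outcome: ELISA of cell-surface HLA-DR on HUVEC 24 h after dosing.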 The following applies: primary human endothelial cells (HUVEC); actives raise or lower the signal. The method, boiled down: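 Bidirectional fitting against DMSO was applied to the HLA-DR ELISA signal from human umbilical vein endothelial cells, 24 h post-dose. Cytotoxicity came from parallel SRB total-protein staining; 3C proliferation was counted by SRB at 48 h.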

Read-out in assay [8]: Interleukin-8 (IL8), CXCL8 (gene 3576)
As to the kind of experiment: BSK_3C_IL8: BioMAP Diversity Plus: 3C Assay for Interleukin-8 (IL8) Biomarker Activity (AID 2283020). The following applies: primary human endothelial cells (HUVEC); actives raise or lower the signal. The method in brief:
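Using DMSO-treated wells as the baseline, bidirectional curve fitting was applied to ELISA-measured IL-8 from human umbilical vein endothelial cultures sampled 24 h after compound addition.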

In assay [9] the target is human Thyroid Receptor alpha (THRa1), THRA (gene 7067) (UniProt P10827). As to the kind of experiment: ATG_THRa1_TRANS: Attagene TRANS-FACTORIAL HepG2 Assay for human Thyroid Receptor alpha (THRa1) (AID 2283014; active = hit-call score of the fitted dose curve at least 0.9, where 1 is the maximum). The method in brief: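 Transcripts from GAL4-UAS-driven reporters, measured after 24 h compound exposure by RT-PCR plus capillary electrophoresis of 6-FAM-labeled fragments, were fitted for gain of signal relative to DMSO. Cells: transiently transfected HepG2 expressing NR-Gal4 chimeras.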
human Thyroid Receptor alpha (THRa1), THRA (gene 7067), sequence (P10827 whole entry, looked up, the tested form may be a part): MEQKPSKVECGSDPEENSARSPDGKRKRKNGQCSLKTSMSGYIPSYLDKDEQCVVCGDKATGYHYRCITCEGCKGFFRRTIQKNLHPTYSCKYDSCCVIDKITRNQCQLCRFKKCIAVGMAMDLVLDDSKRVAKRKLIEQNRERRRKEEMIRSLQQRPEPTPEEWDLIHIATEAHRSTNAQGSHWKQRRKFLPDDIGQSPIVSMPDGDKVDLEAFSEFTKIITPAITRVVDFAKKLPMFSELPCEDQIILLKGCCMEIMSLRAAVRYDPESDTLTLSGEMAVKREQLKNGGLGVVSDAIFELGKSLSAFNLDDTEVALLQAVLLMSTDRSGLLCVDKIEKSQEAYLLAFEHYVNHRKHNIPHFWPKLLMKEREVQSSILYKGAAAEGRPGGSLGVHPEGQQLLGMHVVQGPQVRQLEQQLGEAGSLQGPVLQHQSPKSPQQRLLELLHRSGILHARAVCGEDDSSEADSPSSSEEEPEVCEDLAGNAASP

E-selectin (Homo sapiens), sequence (P16581 whole entry, looked up): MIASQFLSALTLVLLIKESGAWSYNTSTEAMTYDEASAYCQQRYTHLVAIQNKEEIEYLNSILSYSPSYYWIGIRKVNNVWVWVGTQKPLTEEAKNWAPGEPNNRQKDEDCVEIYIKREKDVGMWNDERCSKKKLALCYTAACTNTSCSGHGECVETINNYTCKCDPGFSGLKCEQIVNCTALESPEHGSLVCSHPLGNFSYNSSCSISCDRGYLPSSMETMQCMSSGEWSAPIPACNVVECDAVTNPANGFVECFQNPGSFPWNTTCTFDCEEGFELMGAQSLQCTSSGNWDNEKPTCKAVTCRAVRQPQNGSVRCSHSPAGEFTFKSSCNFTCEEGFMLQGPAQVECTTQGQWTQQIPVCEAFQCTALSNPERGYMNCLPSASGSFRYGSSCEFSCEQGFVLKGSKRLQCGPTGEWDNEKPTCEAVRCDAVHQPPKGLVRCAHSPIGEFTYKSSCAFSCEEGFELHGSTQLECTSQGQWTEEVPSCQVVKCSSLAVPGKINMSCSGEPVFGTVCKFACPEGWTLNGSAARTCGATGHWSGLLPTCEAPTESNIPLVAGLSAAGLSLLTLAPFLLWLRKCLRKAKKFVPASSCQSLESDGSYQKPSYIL
human Retinoid X Receptor beta (RXRb), RXRB (gene 6257), sequence (P28702 whole entry, looked up, the tested form may be a part): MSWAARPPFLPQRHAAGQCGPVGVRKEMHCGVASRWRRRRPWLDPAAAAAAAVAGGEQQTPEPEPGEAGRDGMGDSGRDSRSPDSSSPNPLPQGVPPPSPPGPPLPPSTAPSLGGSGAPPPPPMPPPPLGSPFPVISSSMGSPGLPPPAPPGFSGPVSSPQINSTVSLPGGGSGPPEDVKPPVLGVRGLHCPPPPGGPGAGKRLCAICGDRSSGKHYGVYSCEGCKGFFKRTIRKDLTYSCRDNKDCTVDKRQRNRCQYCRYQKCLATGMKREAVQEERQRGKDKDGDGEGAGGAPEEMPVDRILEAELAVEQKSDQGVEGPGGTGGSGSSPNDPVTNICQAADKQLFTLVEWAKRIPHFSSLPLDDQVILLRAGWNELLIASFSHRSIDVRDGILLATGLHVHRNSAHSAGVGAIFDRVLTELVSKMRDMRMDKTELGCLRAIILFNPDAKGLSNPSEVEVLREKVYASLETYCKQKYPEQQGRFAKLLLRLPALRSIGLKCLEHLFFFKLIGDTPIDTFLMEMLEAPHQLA
Retinoic acid receptor RXR-alpha (Homo sapiens), sequence (P19793 whole entry, looked up, the tested form may be a part): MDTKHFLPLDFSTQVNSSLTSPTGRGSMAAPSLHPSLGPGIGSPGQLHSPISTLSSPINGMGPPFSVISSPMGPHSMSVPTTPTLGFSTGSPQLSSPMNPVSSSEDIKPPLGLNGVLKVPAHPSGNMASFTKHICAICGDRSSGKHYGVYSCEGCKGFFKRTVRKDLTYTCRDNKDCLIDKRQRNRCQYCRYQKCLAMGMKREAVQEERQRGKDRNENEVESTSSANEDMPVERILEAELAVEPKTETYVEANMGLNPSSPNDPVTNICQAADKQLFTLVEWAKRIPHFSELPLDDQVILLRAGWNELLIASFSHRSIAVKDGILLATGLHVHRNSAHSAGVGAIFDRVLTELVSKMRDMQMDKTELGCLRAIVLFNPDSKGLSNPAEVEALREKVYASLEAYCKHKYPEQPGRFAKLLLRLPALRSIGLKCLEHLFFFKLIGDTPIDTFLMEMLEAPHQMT

For the compound `CCOc1nc(NC)nc(NC(=O)NS(=O)(=O)c2ccccc2C(=O)OC)n1`, the result in assay [1], in assay [2], in [3], in assay [4], in [5] and in assay [6] was inactive. The result in assay [7] and in assay [8] was inactive.
`C#CCN1C(=O)COc2cc(F)c(N3C(=O)C4=C(CCCC4)C3=O)cc21`: the outcome in assay [1], in assay [2], in assay [9], in assay [3], in assay [4] and in assay [5] was inactive. Besides, the outcome in assay [6], in assay [7] and in [8] was inactive.
In the case of `CCOCN(C(=O)CCl)c1c(C)cccc1CC`, the compound was called inactive in [2], in [9], in assay [4], in assay [5] and in [8]. The AC50 in [3] was 15.7 µM (active); in assay [6], 20 µM (active); in [7] it was 20 µM (active).
Turning to `COP(=S)(OC)Oc1ccc(SC)c(C)c1`, the result in [1], in assay [2], in [3], in assay [5], in assay [6] and in [7] was inactive. Further, the result in assay [8] was inactive. The AC50 in assay [4] is 5.15 µM (active).
As for `CC(C)(C)C(O)/C(=C\c1ccc(Cl)cc1Cl)n1cncn1` (stereo unspecified), the outcome in assay [1] and in assay [9] was inactive. Further, the AC50 in assay [3] was 24 µM (active); in [4], 32.9 µM (active); in assay [5] it was 30.9 µM (active); in assay [6], 22.6 µM (active); in assay [7], 31.6 µM (active); in assay [8], 32.2 µM (active).
Consider `CCC(C)Nc1c([N+](=O)[O-])cc(C(C)(C)C)cc1[N+](=O)[O-]` (stereo unspecified), for which the call in [2], in assay [4] and in [8] was inactive. For the same compound, the AC50 in [3] was 25.8 µM (active); in assay [5] it was 31.3 µM (active); in assay [6] it was 20 µM (active); in [7] it was 20 µM (active).
For the compound `CC1(c2ccc(Oc3ccccc3)cc2)OC(=O)N(Nc2ccccc2)C1=O` (stereo unspecified), the compound was classed as inactive in [1], in [2], in [9] and in assay [4]. In addition, the AC50 in assay [3] was 30.9 µM (active); in assay [5], 33.3 µM (active); in assay [6], 16.3 µM (active); in assay [7] it was 24 µM (active); in assay [8] it was 24 µM (active).
For `COC(=O)c1ccccc1S(=O)(=O)NC(=O)N(C)c1nc(C)nc(OC)n1`, the call in [1], in assay [9], in [3], in assay [4], in [5] and in [6] was inactive. Moreover, the result in [7] and in assay [8] was inactive.
Take `CC[C@H](C)[C@H]1O[C@]2(C=C[C@@H]1C)C[C@@H]1C[C@@H](C/C=C(\C)[C@@H](O[C@H]3C[C@H](OC)[C@@H](O[C@H]4C[C@H](OC)[C@@H](O)[C@H](C)O4)[C@H](C)O3)[C@@H](C)/C=C/C=C3\CO[C@@H]4[C@H](O)C(C)=C[C@@H](C(=O)O1)[C@]34O)O2` (tested in a mixture with another compound): the call in [1], in assay [2] and in [9] was inactive. Further, the AC50 in assay [3] was 9.55 µM (active); in assay [4], 9.4 µM (active); in [5], 6.9 µM (active); in assay [6], 6.96 µM (active); in assay [7] it was 5.8 µM (active); in assay [8], 6.07 µM (active).
Regarding `O=C(O)COc1ccc(Cl)cc1Cl`, the compound was classed as inactive in assay [2], in assay [3], in assay [4], in assay [5], in assay [6] and in assay [7]. In addition, the outcome in [8] was inactive.
Consider `CNC(=O)Oc1cccc(N=CN(C)C)c1`, for which the result in [1], in [2], in assay [9], in assay [4], in assay [5] and in assay [6] was inactive. Also, the outcome in assay [8] was inactive. Also, the AC50 in assay [3] was 20 µM (active); in assay [7], 18.2 µM (active).
As to `COP(=S)(OC)Oc1ccc([N+](=O)[O-])cc1`, the compound was classed as inactive in assay [2], in assay [4] and in assay [6]. Besides, the AC50 is 8.4 µM (active) in [3], 33.8 µM (active) in assay [5], 17.4 µM (active) in [7] and 2.36 µM (active) in assay [8].
On to `CC(C)N(C(=O)COc1nnc(C(F)(F)F)s1)c1ccc(F)cc1`, for which the compound was classed as inactive in assay [1], in assay [2], in [3], in [4], in [5] and in [7]. In addition, in assay [8], the result was inactive. The AC50 in [6] was 22.4 µM (active).
Turning to `Cc1cc(C)nc(NC(=O)NS(=O)(=O)c2ccccc2C(=O)OC2COC2)n1`, the compound was classed as inactive in assay [2], in assay [9], in assay [3], in assay [4], in assay [5] and in assay [6]. For the same compound, the result in assay [7] and in assay [8] was inactive.
Regarding `O=C(NC(=O)c1c(F)cccc1F)Nc1ccc(OC(F)(F)C(F)OC(F)(F)F)c(Cl)c1` (stereo unspecified), the result in [1], in [9], in assay [4], in [5], in [6] and in assay [8] was inactive. Also, the AC50 is 12.7 µM (active) in assay [3] and 14 µM (active) in [7].
